Measured values as given in publication PMC4666376, “Characterisation of aptamer–target interactions by branched selection and high-throughput sequencing of SELEX pools”.
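Further: Pool frequency after one selection round with this target divided by frequency before selection.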

The sequences below were run against PAI-1 wild type, active (human, UniProt P05121 24-402) (assay: branched SELEX with high-throughput sequencing; PAI-1 immobilised on polyclonal anti-PAI-1 antibody; HBS (10 mM HEPES pH 7.4, 140 mM NaCl), 2 mM MgCl2, 2 mM CaCl2, 0.1% BSA; RNA pool 100 nM; PAI-1 captured on antibody-coated wells; 45 min; binding temperature not stated (PAI-1 capture at room temperature); high values mean tight binding). Settings: protein: recombinant; tags: N-terminal His6; structured_RNA; 2'-F pyrimidines.
Chain of PAI-1 wild type, active (P05121 24-402): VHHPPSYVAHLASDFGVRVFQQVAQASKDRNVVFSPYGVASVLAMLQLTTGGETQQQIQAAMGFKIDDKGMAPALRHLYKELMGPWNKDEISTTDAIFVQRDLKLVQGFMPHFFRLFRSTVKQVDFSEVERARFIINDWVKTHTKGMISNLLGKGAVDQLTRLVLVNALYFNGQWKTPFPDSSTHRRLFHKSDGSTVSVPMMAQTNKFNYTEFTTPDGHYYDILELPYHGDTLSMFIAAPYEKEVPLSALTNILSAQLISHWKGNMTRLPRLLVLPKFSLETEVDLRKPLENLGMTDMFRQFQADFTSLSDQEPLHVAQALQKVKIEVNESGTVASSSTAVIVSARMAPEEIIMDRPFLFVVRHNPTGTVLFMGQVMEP
With “GGGGCCACCAACGACAUUGUUGAGCGCUGAGUUUCUGCGUUAGUUCUGUCAAUGUUGAUAUAAAUAGUGCCCAUGGAUC” the binding signal was 3.37 enrichment factor. Sequence “GGGGCCACCAACGACAUUGACCAUGUAGGACUUAAAGUCUGACCACAAUGUGUGUUGAUAUAAAUAGUGCCCAUGGAUC” has a binding signal of 0.6 enrichment factor. For “GGGGCCACCAACGACAUUCCGCUCAUGAUCUGUUAUCAUGAGUGCGUAGUACCGUUGAUAUAAAUAGUGCCCAUGGAUC”, the binding signal was 1.08 enrichment factor. Sequence “GGGGCCACCAACGACAUUCACACAACGUAGGCUCGUGAGCCGAUCAGUGAUUAGUUGAUAUAAAUAGUGCCCAUGGAUC” has a binding signal of 0.81 enrichment factor. “GGGGCCACCAACGACAUUGACUCCUAGUUAUACCGAUUAGGACUUGUAGAUGCGUUGAUAUAAAUAGUGCCCAUGGAUC” was tested, and the binding signal was 0.26 enrichment factor. In the case of “GGGGCCACCAACGACAUUAAGUUCGUCCUCUUCCAAGAGAAGGGGUCUAUGCCGUUGAUAUAAAUAGUGCCCAUGGAUC”, the binding signal was 5.35 enrichment factor. “GGGGCCACCAACGACAUUGAGCUACGGCUAAGCCGCUAUAGUCUUCAGGAAUCGUUGAUAUAAAUAGUGCCCAUGGAUC” was tested, and the binding signal was 0.33 enrichment factor. In the case of “GGGGCCACCAACGACAUUUACGCACCGUAGACUUAAUAGUCGAUUAGUACAUGUUGAUAUAAAUAGUGCCCAUGGAUC”, the binding signal was 1.19 enrichment factor. Work on “GGGGCCACCAACGACAUUGAGUCUAGACAAAAUUGUCUUAAGUUCGUCUUAAUGUUGAUAUAAAUAGUGCCCAUGGAUC” yielded a binding signal of 7.89 enrichment factor. “GGGGCCACCAACGACAUUAAGUUCGUCCCGCAUGGUACGAUGCGGGUCUAUGCGUUGAUAUAAAUAGUGCCCAUGGAUC” showed a binding signal of 6.47 enrichment factor. In the case of “GGGGCCACCAACGACAUUCGACCAGACGACAAGUCGUCGCACCGUAGAGUGUAGUUGAUAUAAAUAGUGCCCAUGGAUC”, the binding signal was 0.15 enrichment factor. In the case of “GGGGCCACCAACGACAUUUGGCGAGAUGCCAUCUUUACCUUAAUAGGUAGUUCGUUGAUAUAAAUAGUGCCCAUGGAUC”, the binding signal was 2.77 enrichment factor. In the case of “GGGGCCACCAACGACAUUAAGUUCGUCCCCGUAAGCUCUUACGGGGUCUAUGCGUUGAUAUAAAUAGUGCCCAUGGAUC”, the binding signal was 5.92 enrichment factor. With “GGGGCCACCAACGACAUUACGUAGUUUGAGAUAGUUAACUCGAACGAUUAGUUGUUGAUAUAAAUAGUGCCCAUGGAUC” the binding signal was 1.57 enrichment factor. Work on “GGGGCCACCAACGACAUUGCUGUGCUAAUCGGUCUUCCGACGCAUAUUCGAAUGUUGAUAUAAAUAGUGCCCAUGGAUC” yielded a binding signal of 0.63 enrichment factor. For “GGGGCCACCAACGACAUUGGUAAUGGUGUGAAUUAACCUUAAGCCUAUUGGUUGUUGAUAUAAAUAGUGCCCAUGGAUC”, the binding signal was 0.22 enrichment factor. For “GGGGCCACCAACGACAUUACCAUGUAGGCGUAAUUUCACGCUGACCAAGUGUUGUUGAUAUAAAUAGUGCCCAUGGAUC”, the binding signal was 1.19 enrichment factor. “GGGGCCACCAACGACAUUCUAGUCUGGUAGCAAUACCUAAGUUCGUCUAGAAAGUUGAUAUAAAUAGUGCCCAUGGAUC” was tested, and the binding signal was 0.89 enrichment factor. “GGGGCCACCAACGACAUUUCAUAACGUAGACUGUCUGAGUCGAUCAGAGUGUUGUUGAUAUAAAUAGUGCCCAUGGAUC” was tested, and the binding signal was 1.68 enrichment factor. With “GGGGCCACCAACGACAUUGACUAGACAUGAUGUUGCAUGUCACCAUGUAAAAUGUUGAUAUAAAUAGUGCCCAUGGAUC” the binding signal was 0.92 enrichment factor. For “GGGGCCACCAACGACAUUUUACUGUAGAGAAGAAUUACUUCUCGACCAAAUGUGGUUGAUAUAAAUAGUGCCCAUGGAUC”, the binding signal was 0.55 enrichment factor. Sequence “GGGGCCACCAACGACAUUCACCACGUAGUGAAACUUUCACGACUAGAAUGUAAGUUGAUAUAAAUAGUGCCCAUGGAUC” has a binding signal of 0.74 enrichment factor. Work on “GGGGCCACCAACGACAUUGUAGACUUGUCAACGGUCGACUGUCGAUACAUGUGUUGAUAUAAAUAGUGCCCAUGGAUC” yielded a binding signal of 0.56 enrichment factor. “GGGGCCACCAACGACAUUGAUGAUCACUGUUUCGCGCAGUGCCGUAUAUCGAUGUUGAUAUAAAUAGUGCCCAUGGAUC” showed a binding signal of 4.36 enrichment factor. Work on “GGGGCCACCAACGACAUUUUGAUCAACACAACGUAGGUCUAUGCGACCGAUAGUUGAUAUAAAUAGUGCCCAUGGAUC” yielded a binding signal of 2.02 enrichment factor. “GGGGCCACCAACGACAUUACAUACCGUAGGGCAGAUCGCCUGACUAGUAAUACGUUGAUAUAAAUAGUGCCCAUGGAUC” showed a binding signal of 0.24 enrichment factor. “GGGGCCACCAACGACAUUGCAUCGUAGGCAUAUAGCUGACUGCAAUUUAGGACGUUGAUAUAAAUAGUGCCCAUGGAUC” was tested, and the binding signal was 2 enrichment factor. “GGGGCCACCAACGACAUUACGUAGCAUGAUGAGUUUCUCGUCGGCGAUCAGUUGUUGAUAUAAAUAGUGCCCAUGGAUC” was tested, and the binding signal was 0.98 enrichment factor. “GGGGCCACCAACGACAUUACGUAGCUGGGUUUCACCAGCGAUUAGUUGUUGAUAUAAAUAGUGCCCAUGGAUC” was tested, and the binding signal was 0.7 enrichment factor. “GGGGCCACCAACGACAUUACACUGUAGAGAAUACCCAAUUCUCGACUAGAUGCGUUGAUAUAAAUAGUGCCCAUGGAUC” was tested, and the binding signal was 0.74 enrichment factor. “GGGGCCACCAACGACAUUGCCGUAGUUUCUCGAUUCCCAGAGAGACGAUCGAUGUUGAUAUAAAUAGUGCCCAUGGAUC” was tested, and the binding signal was 4.28 enrichment factor. “GGGGCCACCAACGACAUUGUAGCAUAAUCAACCUGCGACUGUCGUGUGAUAAGGUUGAUAUAAAUAGUGCCCAUGGAUC” showed a binding signal of 1.02 enrichment factor. “GGGGCCACCAACGACAUUGUCGUAGCCGGACUCCACCGGUGACCAAUGAGCGUUGAUAUAAAUAGUGCCCAUGGAUC” was tested, and the binding signal was 0.57 enrichment factor. With “GGGGCCACCAACGACAUUAUGAGCCCUAUCUAUCGACCGAUCAUGUCACGUAGGUUGAUAUAAAUAGUGCCCAUGGAUC” the binding signal was 1.38 enrichment factor. “GGGGCCACCAACGACAUUUCGACUUGUAGACGAUAUUCGUCGACUCGAAGAGCGUUGAUAUAAAUAGUGCCCAUGGAUC” was tested, and the binding signal was 0.51 enrichment factor.
